Drawing on PubChem BioAssay AID651937 (The Scripps Research Institute Molecular Screening Center, 2012), this text covers IC50 for seven compounds.

A word on the IC50: it is the midpoint of a concentration-inhibition curve.

The list shows a part of the results. Unmarked numbers belong to inactive results. Active and inactive are the calls of the source. No stated cut-off is given here; in the data, active means IC50 below about 9 µM; inactive means the rest.

This assay can be described thus: compound binding to PGV04 antibody – biochemical, TR-FRET, distinct HIV envelope site, counter-screen for PG9 antibody binder project, dose response (AID 651937). Particulars: TR-FRET binding to control antibody PGV04. A general note: In TR-FRET formats the signal depends on donor and acceptor labels being close together.

Regarding `O=C(Nc1nnc(-c2ccccc2F)s1)c1ccccc1F`, the IC50 was 14.3 µM.

With `Cc1cccc(Nc2nc3c(S(=O)(=O)c4ccccc4)nnn3c3ccccc23)c1C`, the IC50 was 2.86 µM (active).

For the compound `COC(=O)C1=C(C)N(Cc2ccccc2C(F)(F)F)C(=NCc2ccc(OC)cc2)NC1c1cccc(C(F)(F)F)c1` (configuration not stated), the IC50 was more than 67 µM.

For `CC1(C)Cc2ccccc2-c2[nH]c(=S)[nH]c(=O)c21`, the IC50 is 38.1 µM.

Take `COc1ccc(-c2c(C)nn3c(N4CCC(C(=O)N5CCCCC5)CC4)cc(C)nc23)cc1OC`: the IC50 was 56.5 µM.

Take `O=C(Oc1ccccc1)Oc1ccc2c(c1)oc(=O)c1ccccc12`: the IC50 was 2.5 µM (active).

Regarding `S=c1[nH]c2ccccc2c2ccccc12`, the IC50 was 36.4 µM.
